# Measured values published in PubChem BioAssay.
# System: Noggin (protein binding on small-molecule microarray)
# Experiment: small molecules binding Noggin protein – biochemical, 635/667 nm fluorescence, primary screen (AID 1095);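 note: score merges 667 nm feature fluorescence with signal to noise over triplicate slides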
# Conditions: 635 nm fluorescence, higher = more signal
row,SMILES,composite z-score
1,COc1cc2c(cc1OC)CN(C(=O)[C@@H]1[C@H]3C(=O)O[C@H](c4ccccc4)[C@H](c4ccccc4)N3[C@H](c3ccc(OCCO)cc3)[C@@]13C(=O)Nc1ccc(C#CC4(O)CCCCCC4)cc13)CC2,1.47
2,C=C(/C(=C/C[C@H](OC(C)=O)c1cccc(OCCO)c1)c1cnc2ccccc2c1)C(C)C,0.608
3,OCCCC1=CC(c2ccc(CN3CCCC3)cc2)N(Cc2sc3ccccc3c2Cl)CC1 (stereo not given),0.895
4,CCOC(=O)C[C@H]1[C@H](OC(=O)c2ccccc2-c2ccccc2)[C@@H](NC(=O)C2CCCCC2)c2cc(OCCCO)ccc2N1C(=O)Cc1ccc(OC)cc1,0.159
5,CN1C(=O)C2C=CC(C(O)c3cccc4ccccc34)N(N3CCCCC3)C2C1=O (stereo not given),0.354
6,CC1=C([C@H](O)CCc2ccccc2)[C@H](CO)[C@@H]2C(=O)N(C)C(=O)[C@@H]2C1,0.296
7,O=C1O[C@@H](c2ccccc2)[C@@H](c2ccccc2)N2[C@@H](c3ccc(OCCO)cc3)[C@]3(C(=O)Nc4ccccc43)[C@@H](C(=O)O)[C@H]12,-0.179
8,C=C(/C(=C/C[C@@H](OC(C)=O)c1cccc(OCCO)c1)c1cc(C(=O)OC)ccc1OC)C(C)C,0.575
9,CCOC(=O)C[C@H]1[C@H](OC(=O)c2cc3ccccc3oc2=O)[C@@H](NC(=O)c2ccc(-c3ccccc3)cc2)c2cc(OCCCO)ccc2N1C(=O)c1ccc2ccccc2n1,0.873
10,CC[C@H]1C2=C3C(CC[C@H]4C(OCc5ccc(F)cc5C(F)(F)F)OC[C@](C)([C@@H]34)N(C(=O)OC(C)(C)C)C2)C(COC)C1COC (stereo not given in full),-0.207
11,C=CCOC(=O)[C@H]1[C@@H]2C(=O)O[C@@H](c3ccccc3)[C@@H](c3ccccc3)N2[C@@H](c2ccc(OCCOC(=O)[C@H]3C[C@H]4C(=O)N[C@@H](CCCCNC(C)=O)C(=O)N4[C@H]3c3ccc(O)cc3)cc2)[C@]12C(=O)Nc1ccccc12,1.63
12,[N-]=[N+]=Nc1ccccc1[C@@H]1OC(c2ccc(OCCCO)cc2)=N[C@]1(Cc1ccccc1)C(=O)NCC(O)CO (stereo not given in full),0.244
13,COc1ccc(C(O)C2C=CC3C(=O)N(c4ccccc4)C(=O)C3N2Nc2ccc([N+](=O)[O-])cc2)cc1 (stereo not given),0.0062
14,O=C1OCC=C[C@H]2OC34C=CCN(Cn5nnc6ccccc65)C(=O)[C@H]3N(CCCO)C(=O)[C@@H]4[C@@H]12 (stereo not given in full),-0.2
15,CCC[C@@H]1C[C@@]1(CCC)[C@@H](NC(=O)OCc1ccccc1)c1ccc(-c2ccccc2)cc1,-0.0553
16,CC(C)(C)OC(=O)CC[C@@]1(C(=O)NCc2ccccc2)N=C(c2ccc(OCCCO)cc2)O[C@@H]1c1ccccc1N=[N+]=[N-],0.878
17,COCCCNC(=O)[C@]1(CCS(=O)(=O)c2ccccc2)N=C(c2ccc(OCCCO)cc2)O[C@@H]1c1ccccc1CN=[N+]=[N-],0.896
18,C=C(COC)/C(=C/C[C@H](OC(=O)c1ccncc1)c1ccccc1OCCO)c1cnc2ccccc2c1,1.44

row,SMILES,composite z-score
1,O=C(NCC(F)(F)F)[C@@H]1c2ccccc2C(=O)N(Cc2cc(F)cc(C(F)(F)F)c2)[C@H]1c1ccc(CO)cc1,-1.08
2,Cc1ccccc1C(O)C1C=CC2C(=O)N(C)C(=O)C2N1N(c1ccccc1)c1ccccc1 (stereo not given),-0.177
3,COCCOC(=O)N1C(=O)[C@@]2(c3cc(C#CC4=CCCCC4)ccc31)[C@H](C(N)=O)[C@H]1C(=O)O[C@H](c3ccccc3)[C@H](c3ccccc3)N1[C@@H]2c1ccccc1OCCO,0.551
4,C[N+](C)(C)CCCCCCNC(=O)[C@H]1C[C@H]2C(=O)NCC(=O)N2[C@H]1c1ccc(O)cc1,1.6
5,O=C1OCC=C[C@H]2OC34C=CCN(Cc5ccccc5)C(=O)[C@H]3N(CCCCCCO)C(=O)[C@@H]4[C@@H]12 (stereo not given in full),-0.742
6,COc1ccc(-c2nc(-c3ccccc3)c3c(c2C)CO[Si]3(C(C)C)C(C)C)cn1,1.09
7,COCCOC(=O)N1C(=O)[C@@]2(c3cc(C#CC4(O)CCCCCC4)ccc31)[C@H](c1ccc(O)cc1)N1[C@H](c3ccccc3)[C@H](c3ccccc3)OC(=O)[C@H]1[C@@H]2C(=O)NC[C@H](O)c1ccccc1,1.78
8,[N-]=[N+]=NCc1ccccc1C[C@@]1(C(=O)NCc2ccccc2)N=C(c2ccc(OCCCO)cc2)O[C@@H]1c1ccccc1N=[N+]=[N-],-0.247
9,[N-]=[N+]=NCc1ccccc1C[C@@]1(C(=O)N2CCOCC2)N=C(c2ccc(OCCCO)cc2)O[C@@H]1c1ccccc1,-0.519
10,COc1ccc(NC(=O)O[C@H]2[C@H](OC(=O)Nc3ccccc3)[C@H](OC(=O)Nc3ccccc3)[C@@H](OC)O[C@@H]2CO)cc1,0.691
11,COCCOC(=O)N1C(=O)[C@@]2(c3ccccc31)[C@H](C(=O)N1CCN(c3ncccn3)CC1)[C@H]1C(=O)O[C@H](c3ccccc3)[C@H](c3ccccc3)N1[C@@H]2c1ccc(O)cc1,0.161
12,CCCCO[C@H]1C[C@H]2C(I)=C[C@@H]1C(=O)[C@]21CO1,0.359
13,COc1ccc(CN(C2=CC[C@@]3(C(N)=O)C(=O)C(Cl)=C(Cl)C(=O)[C@@]3(C#N)C2)S(=O)(=O)c2ccc(Br)cc2)cc1,-0.0701
14,CCCCN1CC=CC23O[C@@H]4/C=C\CCC(C)OC(=O)C4[C@H]2C(=O)N(C(CO)C(C)C)[C@@H]3C1=O (stereo not given in full),0.21
15,[N-]=[N+]=NCc1ccccc1C[C@]1(C(N)=O)N=C(c2ccc(OCCCO)cc2)O[C@H]1c1ccccc1,-0.593
16,C=CCNC(=O)[C@H]1[C@@H]2C(=O)O[C@@H](c3ccccc3)[C@@H](c3ccccc3)N2[C@@H](c2ccc(O)cc2)[C@]12C(=O)Nc1ccc(C#CC3(O)CCCCCC3)cc12,1.09
17,NCCCCCNC(=O)[C@@H]1C[C@@H]2C(=O)NCC(=O)N2[C@@H]1c1cccc(OCCO)c1,1.35
